# This is one part of a sample in which hits are shown more often than they occur.
# LmPK inhibitor – LmPK (Leishmania mexicana) enzyme inhibition | Q27686 | purified LmPK, Kinase-Glo ATP luminescence, 1 h | Potency, µM (highest dose often 57.5 µM), inactives show at the top dose activity change, negative = inhibition, hits mostly inhibitors | 290,000 compounds, 0.37% hits; further: potency means the concentration at half of the fitted maximal effect; on the % scale 0 is the no-effect control and ±100 the full control effect
#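 0.1 nM LmPK, 0.5 mM PEP, 0.1 mM ADP; 50 mM imidazole pH 7.2, 7 mM MgCl2, 50 mM KCl; 1 h RT. Kinase-Glo luminescence readout, normalized to no-enzyme (full inhibition) and uninhibited wells.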
# Sm TGR inh – blocks Schistosoma mansoni thioredoxin glutathione reductase; purified TGR, DTNB reduction, TNB absorbance 405 nm; 360,000 compounds, 3% hits; Potency, µM (doses to about 114 µM), without a hit: top-dose activity change, negative = inhibition, actives largely listed as inhibitors; Q962Y6; further: potency means the concentration at half of the fitted maximal effect; on the % scale 0 is the no-effect control and ±100 the full control effect; nearly all actives have a fitted effect of over 60% in size
#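 TGR 20 nM + NADPH 100 uM (dispensed conc.), cpd preinc 15 min RT; start with NADPH (500 uM addition) then DTNB (15 mM addition). Kinetic TNB absorbance, 405 nm filter. Four-parameter Hill fit across titration.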
# Shiga toxin inh – blocks Shiga toxin action in Vero cells. Vero cells, Shiga toxin protein synthesis inhibition reporter. inhibition, % at 38.7 µM. 290,000 compounds, 9.2% hits; in the data active means inhibition mostly above about 28%, no sharp cut-off; inactive means mostly below about 43%; further: 0% is about no effect
# CHX counter – affects cycloheximide protein synthesis inhibition readout, counter-screen. cell reporter, cycloheximide protein synthesis inhibition counterscreen. max response, %. 300,000 compounds, 12% hits. AID 2314; in the data active means max response mostly above about 13%, no sharp cut-off; inactive means mostly below about 14%; further: read at 38.3 µM for the half of the compounds with a filed dose; 0% is about no effect
# TbPYK inhibitor – inhibitors of Trypanosoma brucei pyruvate kinase. Q57TT1. TbPYK enzyme, Kinase-Glo Plus ATP luminescence, 45 min. Potency, µM (doses to about 76.8 µM), for inactives: top-dose activity, negative = inhibition, most hits filed as inhibitors. 410,000 compounds, 0.12% hits. AID 624173; further: potency means the concentration at half of the fitted maximal effect; on the % scale 0 is the no-effect control and ±100 the full control effect; nearly all actives have a fitted effect of over 50% in size
#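 Activity of T. brucei pyruvate kinase was followed by Kinase-Glo Plus luminescence after the enzyme reacted 45 min at room temperature with 130 uM ADP (final) and substrate. Test compounds were added before ADP at multiple concentrations.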
# Giardia FBPA inh – blocks Giardia fructose-bisphosphate aldolase activity | A8B2U2 | purified Giardia FBPA | Potency, µM (doses to about 59.6 µM), without a hit: at the top dose activity, negative = inhibition, hits mostly inhibitors | 290,000 compounds, 0.71% hits | AID 2451; further: potency means the concentration at half of the fitted maximal effect; on the % scale 0 is the no-effect control and ±100 the full control effect; nearly all actives have a fitted effect of over 55% in size
# Target sequence (A8B2U2 whole entry, looked up): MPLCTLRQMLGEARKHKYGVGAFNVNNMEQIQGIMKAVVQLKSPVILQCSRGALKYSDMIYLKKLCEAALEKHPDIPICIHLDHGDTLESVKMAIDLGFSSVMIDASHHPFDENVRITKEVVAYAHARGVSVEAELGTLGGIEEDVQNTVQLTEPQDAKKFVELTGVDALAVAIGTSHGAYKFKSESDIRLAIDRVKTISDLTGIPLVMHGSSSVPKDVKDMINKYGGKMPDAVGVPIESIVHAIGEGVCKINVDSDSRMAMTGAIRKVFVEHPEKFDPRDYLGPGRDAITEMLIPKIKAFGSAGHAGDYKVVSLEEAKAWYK
#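 40 nM FBPA preincubated 10 min at RT with compound (up to 57.5 uM final), then substrate plus GAPDH/TPI/NAD/arsenate coupling and diaphorase/resazurin added. Fluorescence read after 20 min at RT, 525/598 nm.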
# An asterisk follows results filed as active; u = inconclusive; x = no result given; ! = not confirmed by another sample; [ ] = another dose, or the depositor's remark. Unless noted, the call rests on the fitted dose curve; in most records, active means well fitted curve in the direction sought with a large enough effect; inconclusive means small, poorly fitted or top-dose-only effect, or another doubt; inactive means no such curve, though single readings can be large; an effect the other way counts as inactive or inconclusive.
SMILES,LmPK inhibitor,Sm TGR inh,Shiga toxin inh,CHX counter,TbPYK inhibitor,Giardia FBPA inh
O=C(Nc1cccn(Cc2ccc(F)cc2)c1=O)NC1CCCCC1,0.8%,-11.9%,18.0,-2.7,-1.9%,-10.3%
CS(=O)(=O)N(Cc1ccc(Cl)cc1)c1ccc(C(=O)NCCC2=CCCCC2)cc1,0.6%,-7.6%,-7.7,-1.7,4.3%,2.1%
CC(C)c1ccc(/C=N/NC(=O)C2CCCC2)cc1,-4.0%,-6.8%,88.1*,80.1*,-4.3%,-5.0%
CCCOC(=O)c1ccc(NC(=O)c2ccccc2OC)cc1,2.8%,6.4%,86.1*,26.2*,-1.5%,-5.8%
Cc1ccnc(N2CCC(C(=O)NNC(=O)COc3cccc4ccccc34)CC2)n1,0.0%,5.0%,9.3,-1.3,10.3%,3.5%
CC(=O)c1sc(N/N=C/c2cccc(O)c2)nc1C,0.4%,-17.7%,49.8*,39.6*,-3.2%,-11.6%
O=C(c1ccc(-c2nc3ccccc3s2)o1)N1CCN(c2ccccc2O)CC1,-7.9%,-0.6%,44.9,37.0*,-18.0%,x
COc1cccc(C(=O)Nc2ccc(C(=O)c3ccccc3)cc2)c1,-6.7%,4.0%,x,35.7*,-2.1%,-9.3%
COc1ccc(Cl)cc1NC(=O)CN1CCN(Cc2ccccc2)CC1,-2.4%,-7.1%,x,-1.4,5.1%,1.7%
c1ccc2c(c1)ccc1nnc(SCc3ccc4c(c3)OCCO4)n12,5.0%,1.1%,42.2*,42.5*,-4.8%,-3.8%
Cn1ncc2c(N3CCN(c4ccccc4F)CC3)ncnc21,-2.7%,7.8%,6.8,13.1*,-2.0%,0.4%
COc1ccc(OC)c(NC(=O)CC2C(=O)NCCN2C(=O)C(F)(F)F)c1 (stereo not given),x,5.1%,x,x,-1.9%,x
CCOC(=O)c1cc(NC(=O)Nc2cc(C)ccn2)c(C)nc1C,4.2%,-3.0%,38.8*,14.3,5.3%,12.5%
NC(=O)c1ccccc1N/C=C/C(=O)c1ccc(Cl)cc1,u,0.0%,49.0*,52.3*,-10.8%,0.0%
Cc1c(C(=O)Nc2ccccc2)cnn1-c1ccccc1,x,x,x,x,3.7%,x
O=C(Cn1c(=O)oc2ccccc21)NCc1ccc(Cl)cc1,x,9.8%,x,x,0.4%,x
CC(C)(C)c1ccc(NC(=O)Nc2ccc(OCC(=O)N3CCOCC3)cc2)cc1,5.1%,-3.8%,93.4*,35.2*,-2.8%,-8.0%
CC(C)(C)c1cc[n+](/C(C(=S)NC2CC2)=C(/[O-])c2ccc(Cl)s2)cc1,8.4%,-20.9%,-4.6,17.5,-2.5%,6.29µM*
O=C(CSc1nc2ccccc2s1)c1cc2ccccc2o1,9.3%,-10.4%,45.4,24.3*,-4.5%,1.8%
CCCCN(CC)CCCNC(=O)c1cn(CC(C)C)c(=O)c2c1c1ccccc1n2C,3.1%,31.6µM*!,-6.4,0.9,-4.9%,11.3%
COc1ccc(C(=O)Nc2ccc(CN3CCS(=O)(=O)CC3)cc2)cc1,2.7%,-0.4%,9.4,3.3,3.0%,4.3%
Cc1ccccc1Oc1ncnc(N)c1[N+](=O)[O-],12.1%,-2.6%,-6.7,2.9,3.2%,2.4%
CCCCc1cc2c(cn1)=C(OC(=O)c1ccco1)C(C)(OC(=O)CC)C(=O)C=2 (stereo not given),0.9%[11.5 µM],x,x,x,x,-10.4%[12.9 µM]
CCOc1ccc(C(c2c(NC(=O)c3ccco3)sc(C)c2C)N2CCOCC2)cc1 (stereo not given),x,-29.2%,x,x,-0.8%,x
Cc1ccc(S(=O)(=O)N2CCCC2)cc1C(=O)NCCN1CCOCC1,-9.6%,-0.1%,28.1*,29.2*,-5.5%,x
SMILES,LmPK inhibitor,Sm TGR inh,Shiga toxin inh,CHX counter,TbPYK inhibitor,Giardia FBPA inh
CN(C1CCCCC1)S(=O)(=O)c1ccc2c(c1)c(=O)c(C(=O)N1CCN(c3ccccc3)CC1)cn2C,x,9.2%,x,x,8.7%,x
c1coc(CSc2ncnc3c2oc2ccccc23)c1,2.9%,-28.8%,85.3*,56.7*,0.3%,1.8%
CCOc1ccc(C2C(C(=O)c3ccc(C)o3)=C(O)C(=O)N2c2nc(C)c(C(=O)OC)s2)cc1 (stereo not given),4.8%,44.7µM*,47.5*,26.4*,0.3%,-22.5%
CN1CCN(c2ccc(NC(=O)c3cc4ccccc4o3)cc2)CC1,-0.2%,-15.4%,57.4,33.4*,-0.1%,-0.5%
COc1ccc(/C=C/c2cc(=O)c3cc(Cl)ccc3o2)cc1,-2.7%,-0.2%,17.3,9.0,-1.3%,-6.0%
C[C@H](N)Cc1c[nH]c2ccc(O)cc12,x,x,x,x,x,-27.1%
O=C(Nc1ccc(F)c(Cl)c1)c1ccccc1,x,3.5%,x,x,-7.7%,x
O=C(Nc1ccc(Cl)cc1)C1C2C=CC3(O2)C1C(=O)N(CCN1CCCCC1)C3C(=O)NC1CCCCC1 (stereo not given),-4.8%,-4.4%,20.1,-4.0,0.6%,9.6%
COc1ccc(N(CC(=O)NCc2cccs2)S(=O)(=O)c2cccc(C)c2)cc1,x,-1.3%,x,x,-4.9%,x
Cc1ccc(C(O)c2ncc(-c3ccc(Cl)cc3)[nH]2)cc1 (stereo not given),x,x,x,x,-8.3%,x
Cc1ccc(S(=O)(=O)COCCN2CCN(S(=O)(=O)c3ccc(C)cc3)CCC2=O)cc1,x,x,3.7,-4.4,x,-7.9%
FC(F)Sc1ccc(NC(=S)NC2CCCCC2)cc1,5.8%,-4.3%,113.6,30.5*,-6.8%,-4.0%
C=C1C2c3ccccc3C(CC2(C)O[Si](C)(C)C)N1C(=O)OC (stereo not given),-0.1%[11.5 µM],x,x,x,x,5.5%[12.9 µM]
Cc1ccccc1/C=N/NC(=O)CSc1nc2ccccc2o1,6.0%,8.2%,93.4*,24.5*,-2.4%,-12.1%
CCOc1ccccc1C(=O)NC(C(=O)N(C)c1c(N)n(Cc2ccccc2)c(=O)[nH]c1=O)C(C)C (stereo not given),x,x,x,x,9.2%,x
O=C(Nc1sc2c(c1C(=O)Nc1ccccc1)CCC2)c1ccc(Br)cc1,x,u,x,x,-3.1%,x
Clc1ccc(N=c2ssnc2Cl)cc1,-0.1%,u,39.7*,11.5,25.1µM*,u
COc1ccccc1N1CCN(CC(O)c2c(C)[nH]c3ccccc23)CC1 (stereo not given),1.6%,15.8µM*,3.6,-2.6,1.5%,-2.6%
CCOc1ccc(OCCn2c(=S)[nH]c3ccccc32)cc1,-6.3%,7.7%,-3.5,1.9,u,22.2%
CCc1nnc(NC(=O)CSc2nnc(-c3ccc(S(=O)(=O)N4CCCC4)cc3)n2CC)s1,-4.5%,5.9%,8.6,23.6*,6.4%,13.1%
C=CCc1cccc(/C=N/c2ncccc2O)c1O,-3.1%,28.2µM*,-14.4,1.0,-20.5%,u
COC(=O)c1sc(N2C(=O)C(O)=C(C(=O)c3ccc(C)o3)C2c2ccc(OC)c(OC)c2)nc1C (stereo not given),-0.2%,u,4.5,-3.9,3.0%,x
Cc1cc(/C=C(\C#N)C(=O)OCC#N)c(C)n1CC(C)C,0.2%,-9.8%,59.5*,28.1*,10.3%,4.5%
COc1ccc(-n2c(SCc3ccccc3F)nc3c([nH]c4ccccc43)c2=O)cc1OC,x,8.0%,x,x,1.7%,x
